Source: PubChem
TbPYK inhibitor: inhibitors of Trypanosoma brucei pyruvate kinase | TbPYK enzyme, Kinase-Glo Plus ATP luminescence, 45 min | Potency, µM (doses to about 76.8 µM), actives largely listed as inhibitors | actives 0.12% (n = 410,000) | AID 624173; note: nearly all actives have a fitted effect of over 50% in size
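Quantitative HTS: titrated library compounds versus trypanosomal pyruvate kinase in TEA buffer (pH 7.2) containing KCl, MgCl2, BSA and Tween-20. Reactions were initiated with ADP, 130 uM final. Kinase-Glo Plus luminescence was read after 45 min at RT.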
Sm TGR block: S. mansoni TGR enzyme inhibition; actives 3% (n = 360,000); Q962Y6; purified TGR, DTNB reduction, TNB absorbance 405 nm; Potency, µM (highest dose often 114 µM), actives largely listed as inhibitors; AID 485364; note: nearly all actives have a fitted effect of over 60% in size
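Kinetic colorimetric format: TGR-catalysed, NADPH-driven DTNB reduction monitored via TNB absorbance. Enzyme dispensed at 20 nM; compound exposure 15 min at room temperature before reaction start.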
LmPK inh: LmPK (Leishmania mexicana) enzyme inhibition; purified LmPK, Kinase-Glo ATP luminescence, 1 h; AID 1721; Potency, µM (series often up to 57.5 µM), actives largely listed as inhibitors; actives 0.37% (n = 290,000)
Target sequence (Q27686 whole entry, looked up): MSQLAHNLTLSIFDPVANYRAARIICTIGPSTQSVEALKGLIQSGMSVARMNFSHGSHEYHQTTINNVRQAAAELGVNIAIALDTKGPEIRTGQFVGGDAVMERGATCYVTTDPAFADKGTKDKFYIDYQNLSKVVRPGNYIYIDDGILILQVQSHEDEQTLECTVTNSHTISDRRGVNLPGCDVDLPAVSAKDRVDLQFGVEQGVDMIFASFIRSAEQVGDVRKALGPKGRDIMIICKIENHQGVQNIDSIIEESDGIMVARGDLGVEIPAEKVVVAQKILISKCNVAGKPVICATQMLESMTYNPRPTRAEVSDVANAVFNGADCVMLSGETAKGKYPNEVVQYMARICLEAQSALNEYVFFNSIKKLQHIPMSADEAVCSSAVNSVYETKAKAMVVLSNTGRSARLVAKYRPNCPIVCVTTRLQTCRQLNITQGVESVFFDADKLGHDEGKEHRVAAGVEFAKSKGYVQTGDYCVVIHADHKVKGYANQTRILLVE
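Purified LmPK (0.1 nM) converted ADP (0.1 mM) to ATP with PEP (0.5 mM) in imidazole buffer pH 7.2 with KCl and MgCl2, 1 h at room temperature. ATP was read by Kinase-Glo luminescence; data normalized to uninhibited and no-enzyme controls.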
NS1 inh: influenza NS1 inhibition; actives 0.4% (n = 270,000); Potency, µM (series often up to 46.1 µM); calls by dose curve; note: actives are rising curves; nearly all actives have a fitted effect of over 50% in size
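Read-out: OD600 growth recovery of NS1-expressing budding yeast. Cells grown overnight at 30C in -URA glucose medium, washed, resuspended and diluted 1:100 in 2% galactose assay medium, pH 6.0. Same strain lacking NS1 served as positive control.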
RE007 growth inh: less growth of the S. pombe RE007 Vpr strain; S. pombe RE007 Vpr strain, BacTiter-Glo ATP luminescence, 24 h; Potency, µM (doses to about 92.2 µM), actives largely listed as inhibitors; actives 0.21% (n = 360,000); AID 651644; active = well fitted falling curve with a large enough effect; inconclusive = small, poorly fitted or top-dose-only effect; inactive = no such curve, though single readings can be large or run the other way; note: nearly all actives have a fitted effect of over 50% in size
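Fission yeast RE007 carrying one integrated HIV-1 vpr copy, seeded at OD 0.01 in PMG+AL medium with 23 nL pinned compound. Grown 24 h at 30 degrees; viability read by BacTiter-Glo luminescence after 5 min.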
SARS PLpro yeast: inhibitors of SARS-CoV papain-like protease in yeast; S. cerevisiae expressing SARS-CoV PLpro, growth rescue; Potency, µM (doses to about 32.9 µM), hits mostly activators; actives 0.19% (n = 330,000); AID 485353; calls by dose curve; note: nearly all actives have a fitted effect of over 55% in size
Numbers stand for hits; . = inactive; ? = inconclusive; / = not tested or not shown; ! = not active in a repeat; [ ] = another dose, or the depositor's remark. Sampled rows, rich in hits. Any-hit rate of the full collection: about 3.3%. Unless noted, calls come from the whole dose curve; as a rule, active = well fitted curve in the direction sought with a large enough effect; inconclusive = small, poorly fitted or top-dose-only effect, or another doubt; inactive = no such curve, though single readings can be large; an effect the other way counts as inactive or inconclusive.

SMILES	TbPYK inhibitor	Sm TGR block	LmPK inh	NS1 inh	RE007 growth inh	SARS PLpro yeast
CCC(C(=O)NCc1ccco1)N(C(=O)CNS(=O)(=O)c1ccc(F)cc1)c1ccccc1F (configuration not stated)	.	45µM	.	.	.	.
Cc1ccc(C(=O)Nc2ncc(Cc3ccc(F)cc3)s2)o1	.	.	.	.	.	.
CCC(C#CCN1CCCCC1)(CC)OCCC#N	.	.	.	.	.	.
CN(C)c1ccc2nc3ccc(=O)cc-3sc2c1	?	/	/	/	44.7µM	/
O=C(O)CCc1ccc(-c2ccc(Br)cc2)n1Cc1ccco1	.	50µM	.	.	.	.
OC1=C(O)c2nc3cc(F)ccc3nc21	.	13µM	.	.	.	.
CC(C)(C)OC(=O)N1CCC(c2c(C(=O)N3CCN(c4ccc(Cl)cc4)CC3)cnn2-c2ccc(F)cc2F)CC1	.[15.4 µM]	.	/	/	/	/
CN(Cc1ccccc1)C(=O)CC(=O)N(C)Cc1ccccc1	.	.	.	.	.	.
COc1ccc(N2CCN(C(=O)C3CCN(S(=O)(=O)c4cn(C)cn4)CC3)CC2)cc1	.	.	/	/	/	/
Cc1nc(-c2ccc(-n3nncc3-c3ccco3)cc2)cs1	.	50µM	.	.	.	.
O=C(O)c1ccc(N2C(=O)CC(N3CCN(c4cccc(Cl)c4)CC3)C2=O)cc1 (configuration not stated)	.	50µM	.	.	.	.
COCCNC(=O)c1ccc(CS(=O)(=O)c2ccc(OC)cc2)o1	.	.	.	.	.	.
Cc1cccc(-c2noc(CN(C3CCCCC3)S(=O)(=O)c3ccc(F)cc3)n2)c1	.	.	/	/	/	/
CCOc1ccc(C(Nc2cccnc2)c2cc(Cl)c3cccnc3c2O)cc1 (configuration not stated)	.	0.316µM	.	.	?	.
Cc1ccccc1NC(=S)NC(=O)C1CCCCC1	.	14.1µM	.	.	.	.
O=C(c1cnn(-c2ccc(F)cc2)c1-n1cccc1)N1CCN(c2cccc(Cl)c2)CC1	.	.	/	/	/	/
Oc1c(Cl)cc(CN2CCCCC2)c2cccnc12	/	4.47µM	.	.	/	.
CC(C)(C)c1ccc(OCCOCCn2c(-c3ccc(Cl)cc3)nc3ccccc3c2=O)cc1	.	.	/	/	/	/
CCOc1ccc2nc(Cl)c(C3CC(c4ccco4)=NN3S(C)(=O)=O)cc2c1 (configuration not stated)	.	31.6µM	.	.	.	.
CCCn1c(SCc2nc(-c3ccccc3C)no2)nnc1-c1ccc(Cl)cc1	.	.	/	/	/	/
Cc1ccc(S(=O)(=O)N2CCSC2c2ccco2)cc1 (configuration not stated)	.	45µM	.	?	.	.
O=[N+]([O-])c1cccnc1N/N=C/c1ccccc1O	.	.	14µM	/	.	.
COc1ccc(NC(=O)CCc2nc3c(C)nn(-c4ccc(C)cc4)c3n(C)c2=O)c(OC)c1	.	.	/	/	/	/
COc1cccc(Cn2c(=O)c(CCc3ccccc3)nc3cnc(OC)nc32)c1	.	/	/	/	/	/
CC1CCC(C(=O)O)([C@H](Br)C(=O)O)CC1 (some centres not stated)	/	/	/	.	/	/
SMILES	TbPYK inhibitor	Sm TGR block	LmPK inh	NS1 inh	RE007 growth inh	SARS PLpro yeast
Cc1ccc(CNC(=O)CN2C(=O)CSc3ccc(S(=O)(=O)N4CCCC4)cc32)cc1	.	.	/	/	/	/
O=C1CC(N2CCCCCC2)C(=O)N1c1ccc2c(c1)OCO2 (configuration not stated)	.	7.9µM	.	.	6.3µM	.
COc1ccc(-c2cc(C)no2)cc1S(=O)(=O)NC1CCC(C)CC1 (configuration not stated)	.[15.4 µM]	.	/	/	/	/
Cc1ccc(C)c(S(=O)(=O)NCC(c2ccco2)S(=O)(=O)c2ccc(F)cc2)c1 (configuration not stated)	.	0.35µM	/	/	/	/
COc1ccc(NC(=S)NC(=O)CC(C)C)c(OC)c1	.	39.8µM	.	/	.	.
COC(=O)c1ccc(NC(=O)NC(C)c2c(-n3cccc3)sc(C)c2C)cc1 (configuration not stated)	.	.	/	/	/	/
CCOC(=O)CSc1nc2ccccc2c(=O)n1C1CCCC1	.	.	.	.	.	.
CC1C(=O)OC2C1CCC1(C)CCC(=O)C(C)C21 (configuration not stated)	.	3.55µM	.	.	.	.
CCOC(=O)CCCCC(=O)c1[nH]c(=O)[nH]c1Cn1cnc2ccccc21	.	16µM	.	.	.	.
CCCOc1ccc(N2C(=O)CC(N3CCC(C(=O)OCC)CC3)C2=O)cc1 (configuration not stated)	.	.	.	.	5.6µM	.
Cc1sc2ncn(CC(=O)N(C)c3ccc(C(C)C)cc3)c(=O)c2c1S(=O)(=O)N1CCC(C)CC1	.	.	/	/	/	/
O=C1CC(c2ccc(F)cc2)Cc2nc(N3CCc4ccccc43)ncc21 (configuration not stated)	/	.	.	7.08µM	/	.
Cc1ccc(C(=O)CCNc2ccc(F)c(Cl)c2)o1	.	?	.	.	?	.
O=C(Cn1ncc(Cl)c(Cl)c1=O)c1ccc2c(c1)OCCO2	.	/	/	/	.	.
CC(C)c1ccc(NC(=O)CCn2c(=O)c3cccn3c3ccccc32)cc1	.	.	/	/	/	/
O=C(/C=C/c1ccco1)OCC(=O)c1ccc(OC(F)F)cc1	.	22µM	/	/	.	.
CC1CCc2onc(C(=O)N3CCN(c4cccc(C(F)(F)F)c4)CC3)c2C1 (configuration not stated)	.	.	/	/	/	/
CS(=O)(=O)c1ccc2nc(NC(=O)c3ccco3)sc2c1	.	.	?	.	.	.
